Measurements as given in PubChem BioAssay (NCATS).
Unmarked numbers belong to inactive results. Records with an inconclusive call do not appear. A call without a number means that no potency is given here. Calls of active or inactive are those of the source. Unless noted, calls follow the shape of the dose curve; as a rule, active = well fitted curve in the direction sought with a large enough effect; inconclusive = small, poorly fitted or top-dose-only effect, or another doubt; inactive = no such curve, though single readings can be large; an effect the other way counts as inactive or inconclusive.

What was measured:
[1] = biological target: Parathyroid hormone/parathyroid hormone-related peptide receptor (Homo sapiens) (UniProt Q03431); experiment: qHTS for PTHR1 Agonists: Optimization Screen against the NCGC LOPAC library (AID 1347079);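 also: GloSensor cAMP luminescence in HEK-293 GP2 cells expressing human PTHR1 with IBMX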
How it was run: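 Signal increase flags agonism. GP2 cells, derived from HEK-293, express human PTHR1 and a GloSensor cAMP construct.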

[2] = qHTS for Inhibitors of the Functional Ribonucleoprotein Complex (vRNP) of Lassa (LASV) Arenavirus: LASV Primary Screen - GLuc reporter signal (AID 1347082; calls by dose curve; tested in HEK293 reporter line; also: nearly all actives have a fitted effect of over 60% in size; also: potency is read from the fitted curve at half-maximal effect)
[3] = qHTS for Inhibitors of the Functional Ribonucleoprotein Complex (vRNP) of Lassa (LASV) Arenavirus: Viability assay - alamar blue signal for LASV Primary Screen (AID 1347083; calls by dose curve; tested in HEK293 reporter line; also: series mostly up to about 57 µM; nearly all actives have a fitted effect of over 80% in size)
[4] = qHTS for Inhibitors of the Functional Ribonucleoprotein Complex (vRNP) of Lymphocytic Choriomeningitis Arenaviruses (LCMV): Viability assay - alamar blue signal for LCMV Primary Screen (AID 1347085; calls by dose curve; tested in HEK293 reporter line; also: series mostly up to about 57 µM; nearly all actives have a fitted effect of over 80% in size)
[5] = biological target: Nucleoprotein (Lymphocytic choriomeningitis virus (strain Armstrong)) (UniProt P09992); experiment: qHTS for Inhibitors of the Functional Ribonucleoprotein Complex (vRNP) of Lymphocytic Choriomeningitis Arenaviruses (LCMV): LCMV Primary Screen - GLuc reporter signal (AID 1347086; calls by dose curve; also: series mostly up to about 57 µM; nearly all actives have a fitted effect of over 70% in size)
[6] = qHTS of pediatric cancer cell lines to identify multiple opportunities for drug repurposing: Primary screen for TC32 cells (AID 1347089); also: nearly all actives have a fitted effect of over 60% in size
How it was run: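 qHTS, TC32, 48 h drug treatment, CellTiter-Glo luminescence as a proxy for metabolically active cells; primary top concentration 46 µM (MIPE 11-pt, NPC 8-pt); confirmatory 11-pt.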

[7] = qHTS of pediatric cancer cell lines to identify multiple opportunities for drug repurposing: Primary screen for DAOY cells (AID 1347090); also: nearly all actives have a fitted effect of over 55% in size; also: potency is read from the fitted curve at half-maximal effect; as to activity change, negative = cytotoxic: series mostly up to about 46 µM
How it was run: (§1)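 Eight- or eleven-point concentration series, 48 h treatment at 37 degrees C in growth media; readout CellTiter-Glo luminescence. Potency and efficacy were taken from the concentration-response curves.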

[8] = qHTS of pediatric cancer cell lines to identify multiple opportunities for drug repurposing: Primary screen for SJ-GBM2 cells (AID 1347091); also: potency is read from the fitted curve at half-maximal effect
How it was run: as §1

[9] = qHTS of pediatric cancer cell lines to identify multiple opportunities for drug repurposing: Primary screen for A673 cells (AID 1347092); also: nearly all actives have a fitted effect of over 45% in size; also: potency is read from the fitted curve at half-maximal effect
How it was run: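 Luminescence from CellTiter-Glo, taken after 15 min at room temperature, served as the proxy for metabolically active cells following 48 h treatment. Both potency and efficacy were taken from curves fitted to the titration data.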

[10] = qHTS of pediatric cancer cell lines to identify multiple opportunities for drug repurposing: Primary screen for SK-N-MC cells (AID 1347093); also: potency is read from the fitted curve at half-maximal effect; as to activity change, negative = cytotoxic: series mostly up to about 46 µM
How it was run: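 Metabolically active cells were quantified by ATP-dependent luminescence (CellTiter-Glo, 15 min at room temperature) following 48 h treatment. Cells had been plated at 500-1,000 per well and settled for 5 h beforehand.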

Chain of Nucleoprotein (Lymphocytic choriomeningitis virus (strain Armstrong)) (P09992 whole entry, looked up): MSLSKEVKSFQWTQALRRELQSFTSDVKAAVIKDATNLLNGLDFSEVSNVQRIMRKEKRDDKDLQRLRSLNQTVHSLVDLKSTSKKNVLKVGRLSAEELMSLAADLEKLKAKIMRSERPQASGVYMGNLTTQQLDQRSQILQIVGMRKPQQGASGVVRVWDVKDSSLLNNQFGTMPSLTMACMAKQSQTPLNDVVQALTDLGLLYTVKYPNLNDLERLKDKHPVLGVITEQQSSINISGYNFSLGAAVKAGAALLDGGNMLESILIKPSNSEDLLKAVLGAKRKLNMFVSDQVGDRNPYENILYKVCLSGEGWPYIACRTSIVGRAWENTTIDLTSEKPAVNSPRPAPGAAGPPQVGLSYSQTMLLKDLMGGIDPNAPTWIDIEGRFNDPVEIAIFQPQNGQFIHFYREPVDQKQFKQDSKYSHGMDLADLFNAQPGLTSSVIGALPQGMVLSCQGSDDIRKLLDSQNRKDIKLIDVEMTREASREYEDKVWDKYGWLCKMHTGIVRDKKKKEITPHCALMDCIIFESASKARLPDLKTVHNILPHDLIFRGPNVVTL
Chain of Parathyroid hormone/parathyroid hormone-related peptide receptor (Homo sapiens) (Q03431 whole entry, looked up): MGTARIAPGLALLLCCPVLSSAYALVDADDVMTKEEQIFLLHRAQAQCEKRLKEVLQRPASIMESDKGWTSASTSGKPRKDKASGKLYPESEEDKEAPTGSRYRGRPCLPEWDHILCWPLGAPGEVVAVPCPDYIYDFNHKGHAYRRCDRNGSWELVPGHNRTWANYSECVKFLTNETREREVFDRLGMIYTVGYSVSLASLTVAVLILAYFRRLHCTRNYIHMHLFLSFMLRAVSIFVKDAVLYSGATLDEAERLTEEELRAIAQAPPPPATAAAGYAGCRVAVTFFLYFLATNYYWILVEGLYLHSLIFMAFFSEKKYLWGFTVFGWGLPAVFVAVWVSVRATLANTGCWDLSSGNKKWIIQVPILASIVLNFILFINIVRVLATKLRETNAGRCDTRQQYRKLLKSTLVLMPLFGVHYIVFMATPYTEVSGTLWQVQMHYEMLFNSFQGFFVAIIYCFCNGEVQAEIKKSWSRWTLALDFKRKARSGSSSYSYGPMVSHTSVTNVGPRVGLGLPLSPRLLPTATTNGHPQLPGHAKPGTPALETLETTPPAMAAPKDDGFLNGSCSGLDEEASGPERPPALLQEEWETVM

Q: With `Cc1cccc(C)c1NC(=O)CN1CCCC1=O` as the molecule, how does the outcome [1] read?
A: inactive

Q: What about the Potency [2] of the same molecule?
A: inactive

Q: And the Potency [3]?
A: inactive

Q: And the Potency [4]?
A: inactive

Q: And the Potency [5]?
A: inactive

Q: And the Potency [6]?
A: inactive

Q: What about the Potency [7] of the same molecule?
A: inactive

Q: And the Potency [8]?
A: inactive

Q: What about the Potency [9] of the same molecule?
A: inactive

Q: Which outcome [1] does the source give for `NCC(O)c1ccc(O)cc1` (stereo not given) here?
A: inactive

Q: And the Potency [2]?
A: inactive

Q: What about the Potency [3] of the same molecule?
A: inactive

Q: What about the Potency [4] of the same molecule?
A: inactive

Q: And the Potency [5]?
A: inactive

Q: And the Potency [6]?
A: inactive

Q: And the Potency [7]?
A: inactive

Q: And the Potency [8]?
A: inactive

Q: What about the Potency [9] of the same molecule?
A: inactive

Q: What about the Potency [10] of the same molecule?
A: inactive

Q: What does the source list for `NN=C(N)N`?
A: outcome [1]: inactive; Potency [2]: inactive; Potency [3]: inactive; Potency [4]: inactive; Potency [5]: inactive; Potency [7]: inactive; Potency [8]: inactive; Potency [9]: inactive

Q: With `CCCC(C)(COC(N)=O)COC(=O)NC(C)C` (stereo not given) as the molecule, how does the outcome [1] read?
A: inactive

Q: What about the Potency [2] of the same molecule?
A: inactive

Q: What about the Potency [3] of the same molecule?
A: inactive

Q: And the Potency [4]?
A: inactive

Q: What about the Potency [5] of the same molecule?
A: inactive

Q: What about the Potency [7] of the same molecule?
A: inactive

Q: What about the Potency [8] of the same molecule?
A: inactive

Q: And the Potency [9]?
A: inactive

Q: And the Potency [10]?
A: inactive

Q: For `O=C1NCN(c2ccccc2)C12CCN(CC1COc3ccccc3O1)CC2` (stereo not given), which outcome [1] is on record?
A: inactive

Q: And the Potency [2]?
A: inactive

Q: And the Potency [3]?
A: inactive

Q: What about the Potency [4] of the same molecule?
A: inactive

Q: What about the Potency [5] of the same molecule?
A: inactive

Q: What about the Potency [7] of the same molecule?
A: inactive

Q: What about the Potency [8] of the same molecule?
A: inactive

Q: What about the Potency [9] of the same molecule?
A: inactive

Q: Which Potency [2] does the source give for `CC(=O)[C@]1(O)Cc2c(O)c3c(c(O)c2[C@@H](O[C@H]2C[C@H](N)[C@H](O)[C@H](C)O2)C1)C(=O)c1ccccc1C3=O` here?
A: 3.98 µM (active)

Q: What does the source list for `COc1ccccc1N1CCNCC1`?
A: outcome [1]: inactive; Potency [2]: inactive; Potency [3]: inactive; Potency [4]: inactive; Potency [5]: inactive; Potency [6]: inactive; Potency [7]: inactive; Potency [8]: inactive; Potency [9]: inactive

Q: What does the source list for `COc1ccc(C(CN(C)C)C2(O)CCCCC2)cc1` (stereo not given)?
A: outcome [1]: inactive; Potency [2]: inactive; Potency [3]: inactive; Potency [4]: inactive; Potency [5]: inactive; Potency [6]: inactive; Potency [7]: inactive; Potency [8]: inactive; Potency [9]: inactive

Q: With `COC[C@H]1OC(=O)c2coc3c2[C@@]1(C)C1=C(C3=O)C2CCC(=O)[C@@]2(C)C[C@H]1OC(C)=O` (stereo not given in full) as the molecule, how does the outcome [1] read?
A: inactive

Q: What about the Potency [2] of the same molecule?
A: inactive

Q: And the Potency [3]?
A: inactive

Q: And the Potency [5]?
A: inactive

Q: What about the Potency [6] of the same molecule?
A: inactive

Q: What about the Potency [7] of the same molecule?
A: 18.7 µM (active)

Q: And the Potency [8]?
A: 0.264 µM (active)

Q: What about the Potency [9] of the same molecule?
A: 4.69 µM (active)

Q: For `NCC(CC(=O)O)c1ccc(Cl)cc1` (stereo not given), which outcome [1] is on record?
A: inactive

Q: And the Potency [2]?
A: inactive

Q: And the Potency [3]?
A: inactive

Q: What about the Potency [4] of the same molecule?
A: inactive

Q: What about the Potency [5] of the same molecule?
A: inactive

Q: What about the activity change, negative = cytotoxic [6] of the same molecule?
A: 1.72% [at 0.594 µM]

Q: What about the activity change, negative = cytotoxic [7] of the same molecule?
A: -6.69% [at 0.597 µM]

Q: What about the activity change, negative = cytotoxic [8] of the same molecule?
A: -1.55% [at 0.597 µM]

Q: What about the activity change, negative = cytotoxic [9] of the same molecule?
A: -10.9% [at 0.597 µM]

Q: For `c1ccc2c(c1)OCC(C1=NCCN1)O2` (stereo not given), which outcome [1] is on record?
A: inactive

Q: What about the Potency [2] of the same molecule?
A: 14.1 µM (active)

Q: What about the Potency [7] of the same molecule?
A: 26.6 µM (active)

Q: What about the Potency [9] of the same molecule?
A: 13.3 µM (active)

Q: Which outcome [1] does the source give for `Cc1ncc(CNC(=O)N(CCCl)N=O)c(N)n1` here?
A: inactive

Q: What about the Potency [2] of the same molecule?
A: inactive

Q: What about the Potency [3] of the same molecule?
A: inactive

Q: And the Potency [4]?
A: inactive

Q: What about the Potency [5] of the same molecule?
A: inactive

Q: What about the Potency [7] of the same molecule?
A: inactive

Q: And the Potency [8]?
A: inactive

Q: Which results are given for `CCC1(C2=NCCN2)Cc2ccccc2O1` (stereo not given)?
A: outcome [1]: inactive; Potency [2]: inactive; Potency [3]: inactive; Potency [4]: inactive; Potency [5]: inactive; Potency [7]: inactive; Potency [8]: inactive; Potency [9]: inactive

Q: For `N#CC(C#N)=Cc1ccc(O)c(O)c1`, which outcome [1] is on record?
A: inactive

Q: What about the Potency [2] of the same molecule?
A: inactive

Q: What about the Potency [3] of the same molecule?
A: inactive

Q: What about the Potency [4] of the same molecule?
A: inactive

Q: And the Potency [5]?
A: inactive

Q: What about the Potency [7] of the same molecule?
A: inactive

Q: What about the Potency [8] of the same molecule?
A: inactive

Q: What about the Potency [10] of the same molecule?
A: 13.3 µM (active)

Q: For `CCCN1CCC[C@@H]2Cc3nc(N)ncc3C[C@H]21`, which outcome [1] is on record?
A: inactive

Q: What about the Potency [2] of the same molecule?
A: inactive

Q: What about the Potency [3] of the same molecule?
A: inactive

Q: What about the Potency [4] of the same molecule?
A: inactive

Q: And the Potency [5]?
A: inactive

Q: What about the Potency [7] of the same molecule?
A: inactive

Q: What about the Potency [8] of the same molecule?
A: inactive

Q: What about the Potency [9] of the same molecule?
A: inactive

Q: With `CC[C@@H](CO)NC(=O)[C@@H]1C=C2c3cccc4c3c(cn4C)C[C@H]2N(C)C1` as the molecule, how does the outcome [1] read?
A: inactive

Q: And the Potency [2]?
A: inactive

Q: And the Potency [3]?
A: inactive

Q: What about the Potency [4] of the same molecule?
A: inactive

Q: And the Potency [5]?
A: inactive

Q: What about the Potency [7] of the same molecule?
A: inactive

Q: What about the Potency [8] of the same molecule?
A: inactive

Q: For `CNCC(O)c1ccc(O)cc1` (stereo not given), which outcome [1] is on record?
A: inactive

Q: And the Potency [2]?
A: inactive

Q: What about the Potency [3] of the same molecule?
A: inactive

Q: What about the Potency [4] of the same molecule?
A: inactive

Q: And the Potency [5]?
A: inactive

Q: What about the Potency [7] of the same molecule?
A: inactive

Q: What about the Potency [8] of the same molecule?
A: inactive

Q: What about the Potency [9] of the same molecule?
A: inactive

Q: With `CC(O)(CS(=O)(=O)c1ccc(F)cc1)C(=O)Nc1ccc(C#N)c(C(F)(F)F)c1` (stereo not given) as the molecule, how does the outcome [1] read?
A: inactive

Q: And the Potency [2]?
A: inactive

Q: And the Potency [3]?
A: inactive

Q: What about the Potency [4] of the same molecule?
A: inactive

Q: What about the Potency [5] of the same molecule?
A: inactive

Q: What about the Potency [7] of the same molecule?
A: 2.96 µM (active)

Q: And the Potency [9]?
A: 1.18 µM (active)

Q: And the Potency [10]?
A: 0.469 µM (active)

Q: What does the source list for `CC(C)=CCOc1c2occc2cc2ccc(=O)oc12`?
A: outcome [1]: inactive; Potency [2]: inactive; Potency [3]: inactive; Potency [4]: inactive; Potency [5]: inactive; Potency [7]: inactive; Potency [8]: inactive; Potency [9]: inactive; Potency [10]: inactive

Q: With `CC[C@@H](CO)NC(=O)[C@@H]1C=C2c3cccc4[nH]cc(c34)C[C@H]2N(C)C1` as the molecule, how does the outcome [1] read?
A: inactive

Q: And the Potency [2]?
A: inactive

Q: What about the Potency [3] of the same molecule?
A: inactive

Q: What about the Potency [4] of the same molecule?
A: inactive

Q: What about the Potency [5] of the same molecule?
A: inactive

Q: And the Potency [7]?
A: inactive

Q: What about the Potency [8] of the same molecule?
A: inactive

Q: And the Potency [9]?
A: inactive

Q: What about the Potency [10] of the same molecule?
A: inactive

Q: Which outcome [1] does the source give for `c1ccc(C2CC2)c(OCC2=NCCN2)c1` here?
A: inactive

Q: And the Potency [2]?
A: inactive

Q: What about the Potency [3] of the same molecule?
A: inactive

Q: What about the Potency [4] of the same molecule?
A: inactive

Q: What about the Potency [5] of the same molecule?
A: inactive

Q: And the Potency [6]?
A: inactive

Q: And the Potency [7]?
A: inactive

Q: What about the Potency [8] of the same molecule?
A: inactive

Q: And the Potency [9]?
A: inactive

Q: What about the Potency [10] of the same molecule?
A: inactive

Q: For `CC(C)n1c(/C=C/[C@@H](O)C[C@@H](O)CC(=O)O)c(-c2ccc(F)cc2)c2ccccc21`, which Potency [2] is on record?
A: inactive

Q: For `Cc1ccc(S(=O)(=O)N[C@@H](CCCCN)C(=O)CCl)cc1`, which outcome [1] is on record?
A: inactive

Q: What about the Potency [2] of the same molecule?
A: inactive

Q: What about the Potency [3] of the same molecule?
A: inactive

Q: And the Potency [4]?
A: inactive

Q: And the Potency [5]?
A: inactive

Q: And the Potency [6]?
A: inactive

Q: And the Potency [7]?
A: inactive

Q: And the Potency [8]?
A: inactive

Q: What about the Potency [9] of the same molecule?
A: inactive

Q: What does the source list for `CC(CCc1ccccc1)NC(C)C(O)c1ccc(O)cc1` (stereo not given)?
A: outcome [1]: inactive; Potency [2]: inactive; Potency [3]: inactive; Potency [4]: inactive; Potency [5]: inactive; Potency [6]: inactive; Potency [7]: inactive; Potency [8]: inactive; Potency [9]: inactive
